Reference: PubChem BioAssay AID651871 (Sanford-Burnham Center for Chemical Genomics, 2012)
Where “and” joins values, the source holds several entries; their conditions need not be identical. Equal values may be shown once.

test system: HL-1; assay: protection of cardiomyocytes from stress damage, SAR follow-up, cell-based, panel, H9c2 and HL-1, ATP luminescence, set 2 (AID 651871); details: H9c2/HL-1 cardiomyocytes, 2-deoxyglucose stress, with 2-deoxyglucose, run 12, at 79 µM (top of the series);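 note: cells exposed to stressor for 2 h before ATP readout; reference of the scale not given here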

| SMILES | activity (protection/inhibition) |
| --- | --- |
| COc1ccc2nc(-c3cc(OC)c(OC)c(OC)c3)cc(C(=O)NCC(=O)Nc3ccc(C(C)=O)cc3)c2c1 | 62.5% |
| COc1ccc2c(c1OC)C(=O)N1c3ccccc3C(=O)N(Cc3cccc(Cl)c3Cl)C21 (stereo not drawn) | 65.5% and -16.5% |
| CCOC(=O)c1cccc(NC(=O)CNC(=O)c2cc(-c3cc(OC)c(OC)c(OC)c3)nc3ccccc23)c1 | 63.3% |
